miR122 inh = inhibitors of miR-122 in Huh7 cells | Huh7 miR-122 Renilla luciferase sensor, 48 h; neutral wells = 0, positive control = 100 | activation (reporter increase), % at 12.5 µM | actives 0.3% (n = 340,000) | AID 602342;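 active = mean replicate activation score at least 90 and every replicate individually at or above 90; inconclusive = only one of the two criteria met; inactive = neither criterion met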;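 note: higher luciferase means less miR-122 activity so hits act as miR-122 inhibitors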
NSD2 inh = inhibitors of human histone methyltransferase NSD2; O96028; NSD2 peptide methylation, AlphaScreen, 120 min; inhibition, % at 12.5 µM; actives 0.54% (n = 310,000); AID 743445; in the data active = inhibition above about 50%
PglD inh = blocks C. jejuni PglD acetyltransferase activity; purified PglD enzyme, DTNB colorimetric CoA detection; actives 0.098% (n = 360,000); AID 602405; inhibition, % at 12.5 µM; in the data active = inhibition above about 16%, passing the limit was not always enough; inconclusive = no clear call, values can overlap the other calls
C2C12 statin = suppression of simvastatin myotoxicity. AID 602340. actives 0.78% (n = 330,000). rescue of ATP level, % at 7.49 µM. C2C12 myotubes + simvastatin, ATP luminescence, 48 h; scaled: DMSO 0, geranylgeraniol control 100;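 active = mean ATP rescue above about 67%, or every replicate alone reaching that limit, limit read from the data, passing the limit was not always enough; inconclusive = no clear call, values can overlap the other calls; inactive = mean under the limit and some replicate under it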;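 note: myotubes were challenged with 10 µM simvastatin during compound exposure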
* marks the source's active call; other numbers are inactive results; ? = inconclusive; / = not tested or not shown; [ ] = another dose, or the depositor's remark. Shown are actives, neighbours in structure and some others; about 1.2% of the full set was active somewhere.

SMILES | miR122 inh | NSD2 inh | PglD inh | C2C12 statin
CCOc1ccc(Br)cc1S(=O)(=O)NC1CCCC1 | 92.8* | -2.3 | -4.3 | -2.9
CC(=O)c1ccc(OCCCC(=O)Nc2cccc(S(=O)(=O)N3CCOCC3)c2)cc1 | / | -0.8 | -7.1 | 7.8
Cc1cc(N2CCN(c3cccc(C)c3C)CC2)nc(-c2ccccc2)n1 | 2.8 | 1.2 | / | 116.6*
CCCNC(=O)N(C)C[C@H]1Oc2ncc(C#Cc3ccncc3)cc2C(=O)N([C@H](C)CO)C[C@@H]1C | -2.9[16.7 µM] | / | 3.5 | 14.5
COc1cccc(NS(=O)(=O)c2ccc3c(c2)N(C(C)=O)CCO3)c1 | 195.1* | -2.3 | 2.8 | 11.6
Cc1cc(=O)n2c(C)n[nH]c2n1 | 0.8 | 1.5 | -2.5 | 120.5*
Cc1ccccc1OCC(=O)NNC(=O)Nc1ccc(Cl)cc1 | 143.6* | 0.8 | -3.7 | -34.4
Cc1ccc(-n2c(=O)cc(N3CCN(C(=O)c4ccco4)CC3)[nH]c2=O)cc1 | 5.1 | / | 2.6 | 101.8*
O=C(NCC1CC1)[C@@H]1[C@@H](CO)[C@@H]2Cn3c(ccc(-c4cccnc4)c3=O)[C@H]1N2C(=O)C1CCC1 | 0.9[16.7 µM] | / | -1.0 | -5.1
NC12CC3CC(C1)CC(CO)(C3)O2 | -1.9 | 1.2 | / | 110.9*
COc1ccc(N2CCN(Cc3cc4c(cc3O)CCC4)CC2)cc1 | -2.8 | 9.8 | 2.1 | 16.3
O=C(C[C@H]1C=C[C@@H](NC(=O)Nc2ccc3c(c2)OCO3)[C@H](CO)O1)NCc1ccc2c(c1)OCO2 | / | / | 1.0 | -1.0
CCCCN1C(=O)C(CC(=O)NCC)SC1=Nc1ccccc1 (configuration not stated) | -5.7 | -1.4 | -0.9 | 158.8*
COc1ccc(Cl)cc1C(=O)n1nc(C)cc1C | 1.1 | -2.5 | 2.1 | 106.8*
Cc1cc(C)c(NC(=O)Cn2nnc(C(=O)NCc3ccc4c(c3)OCO4)c2N)c(C)c1 | 1.6 | 8.4 | -0.1 | 92.0*
COc1ccc(S(=O)(=O)Nc2ccc3c(c2)CC(=O)N([C@@H](C)CO)C[C@@H](C)[C@@H](CN(C)Cc2ccc(C(=O)O)cc2)O3)cc1 | 3.2[16.7 µM] | / | 2.4 | -10.2
O=S(=O)(Nc1ccc(Cl)cc1)c1ccc2c(c1)CCO2 | 122.6* | 4.8 | -1.8 | /
Fc1ccc(/C=C/c2nnc(-c3cccs3)o2)cc1 | / | 51.2* | / | /
O=C(Nc1sc2c(c1C(=O)O)CCC2)c1cccs1 | 201.9* | -0.7 | / | -7.2
CN1CCN(S(=O)(=O)c2ccc(Cl)cc2)CC1 | -2.2 | -0.3 | -1.0 | -7.7
CSc1nnc2c3cc(F)ccc3n(Cc3ccccc3)c2n1 | 163.6* | -1.9 | 1.5 | -9.2
CC(=O)N1c2ccc(S(=O)(=O)NCCC(=O)NCCc3ccc(C)cc3)cc2CC1C (configuration not stated) | 3.9 | -1.0 | -0.8 | 109.1*
C[C@H](CO)N1C[C@H](C)[C@@H](CN(C)Cc2ccc3c(c2)OCO3)Oc2ccc(NC(=O)CCC(F)(F)F)cc2CC1=O | -1.7[16.7 µM] | / | -2.0 | 3.4
CN1C(=O)c2cc(NC(=O)c3ccc(F)cc3)ccc2OC[C@@H]2O[C@H](CC(=O)NC3CCC3)CC[C@H]21 | 26.2[16.7 µM] | / | -3.2 | -15.0
O=C(Nc1ccccc1)Nc1ccc(Cl)c(S(=O)(=O)N2CCOCC2)c1 | -2.9 | -6.0 | -1.2 | -5.4
SMILES | miR122 inh | NSD2 inh | PglD inh | C2C12 statin
CC(=O)N1CCc2cc(S(=O)(=O)Nc3cccc(C(F)(F)F)c3)ccc21 | 99.7* | 1.4 | 1.3 | 14.0
CC(=O)N1c2c(cc(Br)cc2S(=O)(=O)NCC2COc3ccccc3O2)CC1C (configuration not stated) | 119.7* | -4.1 | -1.2 | 16.6
CSc1nnc2c3ccccc3n(Cc3ccccc3)c2n1 | 5.1 | -0.4 | / | -3.9
Cc1ccccc1NS(=O)(=O)c1cc(OCC(N)=O)c(C)cc1Cl | 13.9 | -3.8 | / | 4.3
Cc1cc(C)c(C)c(S(=O)(=O)Nc2ccc3cn[nH]c3c2)c1C | 157.5* | -2.7 | -3.6 | -5.5
CCOC(=O)N1CCN(C(=O)CN(c2ccccc2OC)S(=O)(=O)c2ccc(OC)cc2)CC1 | / | 0.4 | / | /
O=C(CN(Cc1ccccc1C(F)(F)F)C(=O)CNC(=O)c1ccco1)NC1CCCC1 | 0.7 | -2.9 | 4.2 | 112.6*
CCCC(=O)Nc1ccc2c(c1)C(=O)N(C)C[C@@H](OC)[C@H](C)CN(Cc1ccccc1)[C@@H](C)CO2 | 5.3[16.7 µM] | / | 1.4 | 20.9
COc1ccc(C#Cc2ccc3c(c2)O[C@H](CN(C)C(=O)Nc2cccc(OC)c2)[C@@H](C)CN([C@H](C)CO)S3(=O)=O)cc1 | 25.6[16.7 µM] | / | 3.0 | ?
COCC(=O)Nc1ccc2c(c1)[C@@H]1C[C@@H](CC(=O)NCc3ccccc3F)O[C@@H](CO)[C@@H]1O2 | 1.6[16.7 µM] | / | -0.6 | -1.8
Cc1ccc(S(=O)(=O)NCC(=O)OCC(=O)c2cccs2)cc1 | -9.2 | -2.2 | 0.4 | 124.8*
CCCNC(=O)N(C)C[C@@H]1Oc2ncc(C#CC3CC3)cc2C(=O)N([C@@H](C)CO)C[C@@H]1C | 0.7[16.7 µM] | / | -1.0 | 7.5
C[C@@H]1CN([C@H](C)CO)C(=O)Cc2cc(NC(=O)Cc3cn(C)c4ccccc34)ccc2O[C@@H]1CN(C)C | 2.1[16.7 µM] | / | 1.9 | 3.4

Compound activity: PubChem BioAssay, Broad Institute
